# Active and inactive are the calls of the source. How the calls were made is not given here.
# Assay: C difficile toxins, biochemical counterscreen, UDPG substrate absence, confirmatory dose response (AID 720650)
# Conditions: series mostly up to 19.5 µM
row,Compound,AC50
1,COc1ccccc1CNC(=O)CNC(=O)N1CC(=O)Nc2ccccc21,inactive
2,CN(C)CCNc1ccc(CO)c2sc3ccc(O)cc3c(=O)c12,6.06 µM (active)
3,COc1cc(NC(=O)CSc2nc3[nH]ncc3c(=O)n2-c2ccccc2C)cc(OC)c1OC,inactive
4,CC1=NCCc2c1[nH]c1cc(O)ccc21,21.9 µM (active)
5,COc1cc(/C=C(/NC(=O)c2ccccc2)C(=O)Nc2ccc(O)cc2)c([N+](=O)[O-])cc1OC,13.9 µM (active)
6,O=C(O)c1cc(S(=O)(=O)Nc2ccc3cn[nH]c3c2)ccc1Cl,inactive
7,COc1cccc(C(=O)Nc2ccc3c(c2)C(=O)N(C)[C@@H]2CC[C@H](CC(=O)NCCCN4CCOCC4)O[C@@H]2CO3)c1,inactive
8,CN(C)c1ccc(Cl)c(NC(N)=S)c1,19.2 µM (active)
9,COc1ccc(CC(=O)C2C(=O)N(C)c3ccccc32)cc1OC (stereo not drawn),inactive
10,CCN1CCN(c2oc(-c3ccccc3C)nc2S(=O)(=O)c2ccccc2)CC1,inactive
11,Cc1cnc(C(=O)OCC(=O)N2C(C)CCCC2C)cn1 (stereo not drawn),inactive
12,O=C(Nc1ccc(O)cc1)c1ccc2c(c1)C(=O)N(Cc1ccco1)C2=O,9.58 µM (active)
13,O=C(C[n+]1ccccc1)N/N=C/c1ccc(O)cc1,20.2 µM (active)
14,O=C(Nc1ccncc1)c1ccc(-c2ccccc2)cc1,inactive
15,COCC#Cc1ccc2c(c1)O[C@@H](CN(C)C(=O)CC1CC1)[C@H](C)CN([C@@H](C)CO)S2(=O)=O,inactive
16,CCOC(=O)C(=O)NNc1ccc(Cl)cc1,0.594 µM (active)
17,O=C(O)c1c(C(=O)O)c(-c2ccc(Br)cc2)n2c1CSC2,inactive
18,C=CCn1c(SCC(=O)N2CC(=O)Nc3ccccc32)nc2scc(-c3ccccc3)c2c1=O,inactive
19,COc1ccc(C=C2CCC3C(=O)CCCC3(C)C2=O)cc1 (stereo not drawn),inactive

row,Compound,AC50
1,Cn1c(SCc2nnc(-c3ccccc3)o2)nc2ccccc21,inactive
2,COc1ccc([N+](=O)[O-])cc1NC(=S)NC(C)=O,inactive
3,COc1ccccc1/C=N/NC(=O)CC(=O)NCc1ccccc1,> 39 µM (inactive)
4,CCOc1ccc2c(C)nc(NC3=NC(C)(C)C=C(C)N3)nc2c1,inactive
5,COc1cccc2sc(NNC(=O)C3COc4ccccc4O3)nc12 (stereo not drawn),0.972 µM (active)
6,CN1CCN(C(CNC(=O)c2ccc(Br)o2)c2ccc(F)cc2)CC1 (stereo not drawn),inactive
7,CCOC(=O)c1ccc[n+](CC(=O)c2ccc(NC(=O)c3ccccc3)cc2)c1,inactive
8,Cc1ccc(NC(=O)C2OCCc3ccccc32)cc1C (stereo not drawn),inactive
9,CCn1c(C)nc2cc(C(=O)N/N=C/c3ccc(OC)c(O)c3)ccc21,inactive
10,CCC(=Nc1ccccc1)C1=C(O)CCCC1=O,inactive
11,CNC(=O)C[C@H]1CC[C@@H]2[C@@H](COc3ccc(NC(=O)c4ccc(OC)cc4)cc3C(=O)N2C)O1,inactive
12,COc1ccc(Cl)cc1NC(=S)NC1CCCC1,inactive
13,Cc1cccc(NC(=O)c2ccc(N3CCOCC3)c([N+](=O)[O-])c2)n1,inactive
14,O=C1CSC(=Nc2ccc(O)cc2)N1,17.6 µM (active)
15,CCCc1cc(-c2n[nH]c(C(=O)OCC)c2-c2cscn2)c(O)cc1O,inactive
16,NS(=O)(=O)c1ccc(NC(=S)NCc2ccc3c(c2)OCO3)cc1,> 39 µM (inactive)
17,COc1ccc(OCc2cc(-c3ccc(Cl)cc3)no2)cc1,inactive
18,COC(=O)[C@H]1C[C@@H]1[C@H](NP(=O)(c1ccccc1)c1ccccc1)c1ccccc1,inactive
19,CCN(CC)S(=O)(=O)c1cc(C(=O)Nc2cccnc2Cl)ccc1Cl,inactive

# Reference: PubChem BioAssay AID720650 (Broad Institute, 2013)
